Data published in PubChem BioAssay AID463190 (Sanford-Burnham Center for Chemical Genomics, 2010).
About 7,300 (2.2%) of roughly 330,000 compounds were called active. Shown is part of a subset that was picked to be rich in actives. Unmarked numbers belong to inactive results.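 Rule for the calls: active = inhibition of at least 40%; inactive = the rest.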

experiment: growth inhibition of tim10-1 ts yeast – luminescence, uHTS, primary screen (AID 463190);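 note: mutant grown at 25 °C; 0% = DMSO wells with yeast and 100% = wells holding no yeast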; settings: S. cerevisiae tim10-1 ts strain growth, BacTiter-Glo, 24 h; at 20 µM; stronger effect = higher value

| Structure (SMILES) | inhibition |
| --- | --- |
| Cc1ccc(S(=O)(=O)N(CC(O)CN2CCCCC2)c2cccc([N+](=O)[O-])c2)cc1 (stereo not given) | -38.7% |
| Cc1c(C)n2c(SCC(=O)N3CCCC3)nnc2[nH]c1=O | 0.597% |
| CC(=O)Cc1nsc(NC(=O)c2ccc(Cl)cc2Cl)n1 | 36.5% |
| CCCC(NC(=O)c1ccco1)c1nc2ccccc2[nH]1 (stereo not given) | 14.1% |
| CCOc1ccccc1N1CCN(C(=O)c2ccc3[nH]c(C)c(C)c3c2)CC1 | 48.8% (active) |
| O=c1[nH]c2ccccc2s1 | 8.84% |
| Cc1cc(OCCCC(=O)NCCN2C(=O)S/C(=C\c3cccnc3)C2=O)ccc1Cl | 19.9% |
| COC(=O)c1ccccc1NC(=O)C1CC(=O)N(c2ccc(OC)cc2)C1 (stereo not given) | 3.6% |
| O=C(c1cc2cc(F)ccc2[nH]1)N1CCN(c2ccc(F)cc2)CC1 | -10.5% |
| O=C(Cc1ccc(Cl)c(Cl)c1)Nc1ccc(SC(F)F)cc1 | 43.5% (active) |
| Cc1cc2ccccn2c1C(=O)c1cccc(F)c1 | -8.04% |
| CSc1cc(C)n(-c2ccccc2C)c(=S)c1C(C)=O | -13.6% |
| Cc1ccc(NNC(=O)c2c(F)cccc2Cl)cc1Cl | 14% |
| CCc1[nH]nc(C(=O)N2CCCC(CO)(Cc3ccc(F)cc3F)C2)c1C (stereo not given) | 24.1% |
| CC(C)(Oc1ccc(C2CC2(Cl)Cl)cc1)C(=O)O (stereo not given) | 9.95% |
| COCCNC(=S)N(CCc1c(C)[nH]c2ccc(C)cc12)Cc1cccnc1 | 11.6% |
| O=C(OCC(=O)N1CCN(c2ccccc2)CC1)c1ccc([N+](=O)[O-])s1 | 11.9% |
| Cc1c(C)n(Cc2ccc(Cl)cc2)c2ccc(C(=O)NCCCN3CCOCC3)cc12 | 5.97% |
| O=C(COc1ccccc1F)NNC(=O)c1ccc(N2CCCCC2)c([N+](=O)[O-])c1 | 41.3% (active) |
| CN(C)CCN(C(=O)C1=COCCO1)c1nc2ccc(Cl)cc2s1 | 66.5% (active) |
| CCn1cc(C(=O)Nc2cc(C)ccc2C)c(=O)c2ccc(C)nc21 | 6.54% |
| c1ccc(-c2nnc3n2NC(c2ccc4c(c2)OCO4)S3)cc1 (stereo not given) | 51.2% (active) |
| Cc1ccc(C(=O)NC(=S)Nc2ccccc2C)cc1 | 40.5% (active) |

| Structure (SMILES) | inhibition |
| --- | --- |
| COc1ccc(CNC(=O)[C@@H]2CC=C[C@@H]3CCN(C4CC4)C(=O)[C@@H]32)cc1 | 6.25% |
| S=c1[nH]nc(CSCc2ccc(Cl)cc2Cl)n1-c1ccccc1 | 41.3% (active) |
| O=C(Cn1c(NCCO)nc2ccccc21)c1ccc(Cl)cc1Cl | 1.93% |
| CC(C)(C)Cc1nnc(NC(=O)c2cc(-c3ccccc3)nc3ccccc23)s1 | 23.3% |
| Cc1cc(C(C)(C)C)n2nc(C)c(-c3ccccc3)c2n1 | 8.46% |
| NC(=O)CC[C@@H]1NC(=O)[C@H](CO)NC(=O)c2cc([N+](=O)[O-])cc(I)c2NCC[C@@H](C(N)=O)NC1=O | -26.8% |
| CCn1nccc1C(=O)Nc1ccc(S(=O)(=O)NC23CC4CC(CC(C4)C2)C3)cc1 | 26.7% |
| C/C(=N\Nc1nc(N2CCOCC2)nc(N2CCOCC2)n1)c1ccc([N+](=O)[O-])cc1 | 14% |
| c1ccc(-c2nc(NCc3ccco3)c3ccccc3n2)cc1 | 51.3% (active) |
| COc1ccc(C(=O)c2c(C)oc3cc([N+](=O)[O-])c(O)c([N+](=O)[O-])c23)cc1 | 12.5% |
| CCS(=O)(=O)N1CCC(N2CCN(c3ccccc3)CC2)CC1 | 4.85% |
| CCOC(=O)c1c(NC(=O)c2ccc(S(=O)(=O)N(C)CC3CCCO3)cc2)sc2c1CC(C)(C)NC2(C)C (stereo not given) | 3.46% |
| CC(C)c1nc(SCC(=O)Nc2cccc(C(=O)O)c2)c2c3c(sc2n1)CCCC3 | 10.1% |
| CCC(=O)N1CCc2cc(S(=O)(=O)CCC(=O)N3CCN(c4ccccc4F)CC3)ccc21 | 22% |
| COc1ccc(CN2CC[C@H]3C=CC[C@@H](C(=O)N4CCOCC4)[C@H]3C2=O)cc1OC | 6.76% |
| Cc1cccc(C(=O)NCC(=O)OCC(=O)N2CC3(C)CC2CC(C)(C)C3)c1 (stereo not given) | 15.2% |
| Nc1nc(-c2sc3nc4c(cc3c2N)CCCC4)nc(N2CCOCC2)n1 | 27.8% |
| O=C1CC(c2ccccc2)=NN1c1ccc([N+](=O)[O-])cc1 | 44.5% (active) |
| O=c1c2cc(-c3ccccc3)sc2nc2n1N=C(c1cccs1)CS2 | 20.5% |
| CCC1CCCCN1CCCNC(=O)c1cc2c(Cl)nc3ccccc3c2s1 (stereo not given) | 32.7% |
| CCOC(=O)c1ccc(NC(=O)c2nc[nH]c2C(=O)NCc2ccccc2)cc1 | 41.1% (active) |
| CC(=O)c1cccc(NC(=O)C2COc3ccccc3O2)c1 (stereo not given) | 6.4% |
